Only a selection was taken, and hits are over-represented in it overall.
PKM2 inhibitor = inhibitors of human pyruvate kinase M2 | purified PKM2, ATP generation, Kinase-Glo luminescence | Potency, µM (titrated, usually from 57.5 µM), usual class: inhibitors | 260,000 tested, 0.058% active | AID 1634; note: nearly all actives have a fitted effect of over 60% in size
Target sequence (P14618 whole entry, looked up): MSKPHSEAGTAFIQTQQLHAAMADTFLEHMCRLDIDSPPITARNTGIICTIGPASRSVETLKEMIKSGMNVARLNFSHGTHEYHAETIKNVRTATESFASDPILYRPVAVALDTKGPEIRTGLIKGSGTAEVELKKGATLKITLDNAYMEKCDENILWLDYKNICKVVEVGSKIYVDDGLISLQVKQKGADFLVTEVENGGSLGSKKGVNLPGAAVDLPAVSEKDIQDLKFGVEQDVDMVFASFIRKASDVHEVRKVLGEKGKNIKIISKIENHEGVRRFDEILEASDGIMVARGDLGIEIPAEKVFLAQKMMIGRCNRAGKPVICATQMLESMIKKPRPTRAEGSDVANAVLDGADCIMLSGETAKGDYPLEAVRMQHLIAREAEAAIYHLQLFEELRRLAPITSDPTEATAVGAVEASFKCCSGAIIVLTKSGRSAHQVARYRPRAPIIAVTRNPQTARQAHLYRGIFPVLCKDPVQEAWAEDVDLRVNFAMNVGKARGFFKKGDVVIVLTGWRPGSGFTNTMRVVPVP
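Coupled luciferase luminescence (Kinase-Glo) detects ATP generated from 0.1 mM ADP and 0.5 mM PEP in imidazole buffer pH 7.2 with KCl, MgCl2; 1 h at room temperature. Enzyme at intermediate activity; normalized to uninhibited and no-enzyme controls.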
PKM2 inh dose = confirmation of human pyruvate kinase M2 inhibitors, concentration-response; shares compounds with PKM2 inhibitor; purified hPK-M2, Kinase-Glo ATP luminescence, 1 h; Potency, µM (doses to about 57.5 µM), usual class: inhibitors; 55 tested, 50% active; AID 2263
FLuc counter = firefly luciferase inhibition counter-screen | shares compounds with PKM2 inhibitor | Kinase-Glo firefly luciferase, luminescence, 8 min | Potency, µM (doses to about 57.5 µM), actives largely listed as inhibitors | 55 tested, 30% active
PKM2 LDH couple = blocks human pyruvate kinase M2 in LDH-coupled assay; shares compounds with PKM2 inhibitor; Potency, µM (series often up to 57.5 µM), hits mostly inhibitors; purified hPK-M2, LDH-coupled NADH fluorescence kinetic; 55 tested, under 10 active
Each line names hits and unclear results; the compound was inactive in the other large screens (follow-up assays come after a bar, where shown). Calls come from the whole dose curve; as a rule, active = well fitted curve in the direction sought with a large enough effect; inconclusive = small, poorly fitted or top-dose-only effect, or another doubt; inactive = no such curve, though single readings can be large; an effect the other way counts as inactive or inconclusive.

CC(=O)c1ccc(S(=O)(=O)N2CCN(C(=O)CSc3ccc(F)cc3)CC2)cc1	none
O=C(Nc1nnc(SCc2ccc(Cl)cc2)s1)C1CC(=O)N(Cc2ccccc2)C1 (stereo not drawn)	none
CC(C)(C)NC(=O)C1CCC(CNc2c(N3CCCCC3)c(=O)c2=O)CC1 (stereo not drawn)	none
O=C1C=CC(=O)N1c1ccc(Sc2ccc([N+](=O)[O-])cc2)cc1	none
Cc1ccc(-c2nc3ccccn3c2Nc2ccccc2)o1	none
CCOC(=O)c1c(-c2ccc(C)o2)csc1NC(=O)COC(=O)c1cccs1	none
Cc1ccc2nc(SC(C)C(=O)NCc3ccc4c(c3)OCO4)[nH]c2c1 (stereo not drawn)	none
CCOC(=O)C(Nc1ccc2ccccc2c1)C(=O)OCC	none
Cc1ccc2nc(-c3ccc(C)o3)c(Nc3ccc(F)cc3)n2c1	none (no result: PKM2 inhibitor) | PKM2 inh dose inactive | FLuc counter inactive | PKM2 LDH couple inconclusive
CCOC(=O)/C=C/C(=O)OCC(=O)Nc1ccc([N+](=O)[O-])cc1	none
Cc1nnc(SCC(=O)Nc2nccs2)o1	none
Cc1ccc(SCC(=O)NC(=O)c2ccc(S(=O)(=O)N(C)C)cc2)cc1C	none
CCOc1ccc(NC(=O)Nc2ccccc2C(N)=O)cc1	PKM2 inhibitor 3.98µM | PKM2 inh dose 9.19µM | FLuc counter 6.51µM | PKM2 LDH couple inactive
O=C(Nc1nc2ccccc2[nH]1)c1ccccc1F	PKM2 inhibitor 8.9µM | PKM2 inh dose 5.2µM | FLuc counter 4.1µM | PKM2 LDH couple inactive
N#CC1=C(N)N(c2ccc(Br)cc2)C2=C(C(=O)CCC2)C1c1cccnc1 (stereo not drawn)	none
Cc1cc(OCC(=O)NC(Cc2ccc(Cl)cc2)C(=O)O)c2c(C)c(C)c(=O)oc2c1 (stereo not drawn)	none
Cc1[nH]c2ccccc2c1NC(=O)CN1CCN(C(=O)c2ccco2)CC1	none
Cc1ccc2nc(-c3ccncc3)c(Nc3ccccc3)n2c1	none (no result: PKM2 inhibitor) | PKM2 inh dose inactive | FLuc counter inactive | PKM2 LDH couple inactive
Cc1occc1C(=O)N/N=C/c1ccc2c(c1)OCO2	PKM2 inhibitor 5.62µM | PKM2 inh dose 13µM | FLuc counter 2.59µM | PKM2 LDH couple inactive
Cc1ccn2c(NC3CCCCC3)c(-c3ccc(C)o3)nc2c1	none (no result: PKM2 inhibitor) | PKM2 inh dose inactive | FLuc counter inactive | PKM2 LDH couple inactive
Cc1ccc(-c2cc(-c3ccc(C)o3)nc(N)c2C#N)cc1	none
CCNS(=O)(=O)c1ccc(NC(=O)c2ccc(Cn3cc(Br)cn3)o2)cc1	none
Cc1ccc(Nc2c(-c3ccc(C)o3)nc3cnccn23)cc1	none
Cc1ccc(NC(=O)c2cc(-c3ccc(C)o3)nc3ccccc23)cc1	none
Cc1ccnc(NC(=O)c2ccc3c(c2)OCO3)c1	PKM2 inhibitor 12.6µM | PKM2 inh dose 16.3µM | FLuc counter 13µM | PKM2 LDH couple inactive
CC(=O)c1ccn(S(=O)(=O)c2ccccc2)c1	none
Cc1ccn2c(NCc3ccco3)c(-c3ccccc3)nc2c1	none (no result: PKM2 inhibitor) | PKM2 inh dose inactive | FLuc counter inactive | PKM2 LDH couple inconclusive
CC(=O)NC1=NN(C(C)=O)C(c2ccccn2)S1 (stereo not drawn)	none
CNC(=S)N1N=C(c2ccc(Br)cc2)CC1c1ccc(OC)cc1 (stereo not drawn)	none
CCC(CC)c1nnc(NC(=O)c2cccnc2SC)s1	none
CCc1nnc(NC(=O)CSc2nnc(-c3ccc(NS(=O)(=O)c4ccccc4)cc3)o2)s1	none
Cc1nc(N/N=C/c2ccccn2)sc1C	PKM2 inhibitor 7.9µM | PKM2 inh dose 9.2µM | FLuc counter 5.2µM | PKM2 LDH couple inactive
Cc1ccc(N(Cc2cc3ccc(C)cc3[nH]c2=O)S(C)(=O)=O)c(C)c1	none
CCOC(=S)SCC(=O)Nc1ncc(C)s1	none
COc1ccc(NC(=O)c2[nH]c(C)c(C(C)=O)c2C)cc1	none
Cc1ccccc1Nc1c(-c2ccc(Cl)s2)nc2ccccn12	none (no result: PKM2 inhibitor) | PKM2 inh dose inactive | FLuc counter inactive | PKM2 LDH couple inconclusive
CC1CCCN(CCOc2ccc3ccccc3c2Br)C1 (stereo not drawn)	none
O=C1C=CC(=O)N1CCCCCCN1C(=O)C=CC1=O	PKM2 inhibitor 10µM | PKM2 inh dose 6.51µM | FLuc counter inactive | PKM2 LDH couple inactive
Cc1cc(C)cc(C(=O)NCC(=O)OCC(=O)N2CCN(S(=O)(=O)c3ccc4ccccc4c3)CC2)c1	none
COC(=O)[C@@]1(Cc2ccc(F)cc2)[C@H]2c3cc(C(=O)N4CCCC4)n(Cc4ccc(C)o4)c3C[C@H]2CN1C(=O)c1ccccc1	none
CC(=O)N1CCN(c2ccc(NC(=O)c3cccc(C)c3)cc2)CC1	none
O=S(=O)(Nc1ccc(Cl)cc1)c1ccc2c(c1)CCO2	none
COc1ccc(S(=O)(=O)c2cnc3ccccc3n2)cc1	none
COc1cc(NC(=S)N2CCN(S(=O)(=O)c3ccc(C)cc3)CC2)cc(OC)c1	none
CC(=O)c1cc2c(cc1NC(=O)CSc1nc3ccccc3[nH]1)OCO2	none
NS(=O)(=O)c1c(Sc2ccccc2C(=O)O)ccc2ccccc12	none
COc1cc([N+](=O)[O-])cc2sc(NC(C)=O)nc12	none
CC1(C)CC2(CC(c3ccccc3F)c3ccc(O)c(O)c3O2)NC(=S)N1 (stereo not drawn)	none
N#CC(c1ccc(O)cc1)c1ncc(C(F)(F)F)cc1Cl (stereo not drawn)	none
CCN(CC)c1ccc2cc(S(=O)(=O)c3ccc(C)cc3)c(=O)oc2c1	none
Cn1c(=O)c(Nc2ccc(O)cc2)c2c3c(cccc31)C(=O)c1ccccc1-2	none
CS(=O)(=O)Nc1ccc(C(=O)NCc2ccc3c(c2)OCO3)cc1	none
Cc1ccc2nc(-c3cccs3)c(Nc3ccccc3)n2c1	none (no result: PKM2 inhibitor) | PKM2 inh dose inactive | FLuc counter inactive | PKM2 LDH couple inactive
Cc1ccc2nc(-c3ccc(C)o3)c(Nc3ccccc3)n2c1	none (no result: PKM2 inhibitor) | PKM2 inh dose inactive | FLuc counter inactive | PKM2 LDH couple inconclusive
Cc1c(F)cccc1NS(=O)(=O)c1ccc(OCCNS(C)(=O)=O)cc1	none
O=C(/C=C/c1ccco1)N(Cc1ccc(Cl)cc1)C1CCS(=O)(=O)C1 (stereo not drawn)	none
CC1=NN(c2nc3ccccc3[nH]2)C(=O)/C1=C/N(C)C	PKM2 inhibitor 6.3µM | PKM2 inh dose 2.3µM | FLuc counter 6.5µM | PKM2 LDH couple inactive
O=C(CCSc1ccc(Br)cc1)Nc1cccnc1	none
Cc1ccc(C(=O)N/C(=C\c2cn(S(=O)(=O)N(C)C)c3ccccc23)C(=O)NCCN2CCOCC2)cc1	none
CNc1ccccc1-c1nc2ccccc2n(C)c1=O	none
CC(C)CC(=O)Nc1nnc(S(=O)(=O)N2c3ccccc3CC2C)s1 (stereo not drawn)	none
O=[N+]([O-])c1ccc2nc(NS(=O)(=O)c3ccc(F)cc3)sc2c1	none
Cc1oc(-c2ccc(Cl)cc2)cc1C(=O)/C(C#N)=C/Nc1ccccc1	none
Cc1ccc(-c2nc3cccc(C)n3c2Nc2ccc(F)cc2)o1	none (no result: PKM2 inhibitor) | PKM2 inh dose inactive | FLuc counter inactive | PKM2 LDH couple 9.19µM
O=C(NCc1ccc(Cl)cc1)N1CCN(S(=O)(=O)c2ccccc2)CC1	none
CC(=O)N1CC(=O)N=C1SCC(=O)Nc1nc(C)c(-c2ccccc2)s1	none
CC(=O)N1N=C(c2ccc(C)cc2)CC1c1ccc2c(c1)OCO2 (stereo not drawn)	none
Cn1c(NCc2c[nH]c3ccccc23)nc2ccccc21	none
N/C(CS(=O)(=O)c1ccccn1)=N\OC(=O)c1ccccc1Cl	none
Nc1cnn(Cc2ccccc2F)c1	none
